Reference: PubChem BioAssay (NCATS)
Inconclusive results are not listed. The source made the active and inactive calls. The call rests on the fitted dose curve; in most records, active means well fitted curve in the direction sought with a large enough effect; inconclusive means small, poorly fitted or top-dose-only effect, or another doubt; inactive means no such curve, though single readings can be large or run the other way. Residues, ends and D or L forms follow the SMILES beside them. *: point of attachment. Cbz = O=C(OCc1ccccc1)*

experiment: Cytometric Cell-Based qHTS for Inhibitors of the mTORC1 Signaling Pathway in MEF (Tsc2-/-, p53-/-) Cells (AID 2660); settings: mTORC1 pathway cytometry; series mostly up to 38.3 µM;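 further: percent of cells above a phospho-rpS6 to PI ratio cutoff in each well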
Outline: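 Tsc2-/-, p53-/- MEFs (empty vector) exposed to compound 24 h at 37 C, fixed, stained with Alexa-488 anti-phospho-rpS6 Ser235/236 and propidium iodide. Acumen laser scanning; phospho-S6/PI ratio thresholded against 7.5 nM rapamycin, reported as % positive cells.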

| Compound | outcome |
| --- | --- |
| COc1cc(C(O)CO)ccc1O (stereo not drawn) | inactive |
| CC(C)[C@H](NC(=O)OCc1ccccc1)C(=O)N[C@H](C=O)Cc1ccccc1 (Cbz-Val-Phe-aldehyde) | inactive |
| NC(N)=NC(N)=Nc1cccc(Cl)c1 | inactive |
| CCCCOC(=O)NS(=O)(=O)c1sc(CC(C)C)cc1-c1ccc(Cn2c(CC)nc3c(C)cc(C)nc32)cc1 | inactive |
| CN1CCN(c2nc3cc(C(F)(F)F)ccc3n3cccc23)CC1 | inactive |
| O=C(O)[C@H]1NCCC[C@H]1C(=O)O | inactive |
| C=CCN1CCc2c(cc(O)c(O)c2Br)[C@@H](c2ccccc2)C1 | inactive |
| C[C@](Cc1ccc(O)c(O)c1)(NN)C(=O)O | inactive |
| [Li+] | inactive |
| COc1ccc(-c2cc3ncc(C)n3c(Nc3ncccc3C(N)=O)n2)cc1OC | inactive |
| C#CC(N)CCC(=O)O (stereo not drawn) | inactive |
| CCCCC[C@H](CC(=O)NO)C(=O)N[C@H](C(=O)N1CCC[C@H]1CO)C(C)C | inactive |
| CCCCCC[C@@H]([C@@H](C)O)n1cnc2c(N)ncnc21 | inactive |
| N=C(N)SCCN | inactive |
| NC(C(=O)N[C@@H]1C(=O)N2C(C(=O)O)=C(Cl)CS[C@H]12)c1ccccc1 (stereo partly drawn) | inactive |
| CC(=O)[C@H]1CCC2C3CC=C4C[C@@H](OS(=O)(=O)O)CC[C@]4(C)C3CC[C@@]21C (stereo partly drawn) | inactive |
| CC1CNCCN1S(=O)(=O)c1cccc2cnccc12 (stereo not drawn) | inactive |
| COC(=O)C1=C(C)NC(C)=C([N+](=O)[O-])C1c1ccccc1C(F)(F)F (stereo not drawn) | inactive |
| OC1(c2ccc(Cl)cc2)CCN(Cc2c[nH]c3ccccc23)CC1 | inactive |

| Compound | outcome |
| --- | --- |
| O[Si](CCCN1CCCCC1)(c1ccc(F)cc1)C1CCCCC1 (stereo not drawn) | inactive |
| CC1CCN(CC[C@H]2CCCN2S(=O)(=O)c2cccc(O)c2)CC1 | inactive |
| N#CC(=C(\N)Sc1ccccc1N)/C(C#N)=C(/N)Sc1ccccc1N | inactive |
| CCCCCCCCCCCCCCC[C@H](O)[C@H](N)CO | inactive |
| C=CCN1CCc2c(cc(O)c(O)c2Cl)C(c2ccccc2)C1 (stereo not drawn) | inactive |
| C[C@]12C=CC(=O)C=C1CC[C@@H]1C2=CC[C@]2(C)[C@@H](C(=O)CN3CCN(c4cc(N5CCCC5)nc(N5CCCC5)n4)CC3)CC[C@@H]12 | inactive |
| O=C(c1ccc2c(c1)OCCO2)N1CCCCC1 | inactive |
| O=c1[nH]ccc2c(O)cccc12 | inactive |
| O=C(O)C1=CC(=C(c2ccc(O)c(C(=O)O)c2)c2ccc(O)c(C(=O)O)c2)C=CC1=O | inactive |
| O=C1Nc2ccc(I)cc2/C1=C/c1cc(Br)c(O)c(Br)c1 | inactive |
| COc1cc(N)c(Cl)cc1C(=O)OCCN1CCCCC1 | inactive |
| N#C/C(=C\c1ccc(O)c(O)c1)C(=O)NCCc1ccccc1 | inactive |
| CCCCCCCCCC(=O)NC(CN1CCOCC1)[C@H](O)c1ccccc1 (stereo partly drawn) | inactive |
| CC(N)=O | inactive |
| NC1(C(=O)O)CC1 | inactive |
| COc1ccccc1N1CCN(CCCCNC(=O)c2ccc3ccccc3c2)CC1 | inactive |
| CSC(N)=NCCC[C@H](N)C(=O)O | inactive |
| Cn1cc(C(F)(F)F)nc1-c1ccc(OCC(O)CNCCOc2ccc(O)c(C(N)=O)c2)cc1 (stereo not drawn) | inactive |
| Cn1c(=O)c2[nH]c(C3CCCC3)nc2n(C)c1=O | inactive |
